Consider six compounds from PubChem BioAssay.

Active and inactive are the calls of the source.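 Rule for the calls, unless noted: active = visually confirmed hit in the image check and inhibition above 20%; inconclusive = visually confirmed hit but inhibition not above 20%; inactive = no visual hit in the image check.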

Assay [1] can be described thus: inhibitors of TNFa-induced NFkB p65 translocation, primary screen, imaging, HUVEC, MLSMR starter and 10KST1 sets (AID 438;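 active = inhibition above 20% together with a positive visual image hit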;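 note: compound added about 3h40 before a 20 min TNFalpha stimulation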;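 for inhibition: signal is the nuclear over cytoplasmic p65 intensity ratio per well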). The note with it: HUVEC TNFa-induced p65 nuclear translocation; cell count: measured here: nuclei count (cytotoxicity indicator), at 2.08 µM; inhibition: at 2 µM, stronger effect = higher value, 0% TNFa-plus-vehicle, 100% no-TNFa wells.
The nature of assay [2]: inhibitors of mutant huntingtin aggregation, primary screen, imaging, exon1htt(103Q)mCFP cells, high-content imaging (AID 483;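 active = visual image review flags a hit and inhibition of aggregation exceeds 20%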;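 note: compound exposure lasted 3 days before fixation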;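 for nuclei count: percent of the per-plate median nuclei count of sample wells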). As to conditions: exon1htt(103Q)mCFP cell line, aggregate imaging, at 2 µM; inhibition of aggregation: stronger effect = higher value; nuclei count: measured here: cell count, toxicity.
The nature of assay [3]: inhibitors of E-selectin induction by TNFa, primary screen, imaging, HUVEC, immunofluorescence, MLSMR starter and 10KST1 sets (AID 487).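 For inhibition: signal is fraction of cell area covered by stained E-selectin grains.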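 For nuclei count: 100% = median nuclei count of all wells on the same plate.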 As to conditions: HUVEC TNFalpha-induced E-selectin immunofluorescence imaging, at 2 µM; inhibition: stronger effect = higher value; nuclei count: measured here: cell number, toxicity.
A short description of assay [4]: DUSP6 inhibitors restoring Erk phosphorylation by chemical complementation, primary imaging in DUSP6-transfected HeLa (AID 609;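 active = compounds giving at least 50% inhibition in the cell-based MKP-3 phosphatase rescue imaging test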;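 for inhibition: phospho-Erk level distribution per well compared with pooled transfected vehicle control wells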). As to conditions: HeLa MKP-3 transfected, phospho-Erk imaging KS statistic, at 10 µM, cells stimulated with TPA for 15 min.
The target in assay [5] is Dual specificity protein phosphatase 6 (Homo sapiens) (UniProt Q16828). The description is as above. The note with it: HeLa MKP-3 transfected, phospho-Erk imaging KS statistic; at 10 µM; stronger effect = higher value; cells stimulated with TPA for 15 min.
For assay [6], the target named is Voltage-gated potassium channel subunit beta-2 (Rattus norvegicus) (UniProt P62483). Nature of the assay: KvBeta enzyme negative modulators, primary screen, biochemical, NADPH fluorescence (AID 622;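 active = fluorescence slope higher than the sample average by over 3 SD, cut at about -0.22 in these data, passing the limit was not always enough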;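 note: slope of raw intensity against log time taken from 70 to 1610 s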). As to conditions: recombinant KvBeta, 4-cyanobenzaldehyde reduction, at 10 µM, stronger effect = higher value.
Assay [7] has the same target. Description: KvBeta positive modulators, primary screen, biochemical, NADPH fluorescence (AID 623;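 active = NADPH fluorescence slope more negative than the mean of all samples by about 3 SD, 99.7% confidence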;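 note: fluorescence intensity change per second fitted from 20 to 320 s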). As to conditions: Recombinant KvBeta, NADPH fluorescence decrease slope, 10 min; at 10 µM; stronger effect = lower value.
In assay [8] the target is Alpha-2C adrenergic receptor (Homo sapiens) (UniProt P18825). Description: modulators of alpha2C/GIRK thallium flux, primary screen, cell-based, HEK293 alpha2C/GIRK1/2 (AID 624;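 active = fluorescence slope after compound addition differing from the mean of all screened samples at 99.7% confidence, in either direction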;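 note: slope of fluorescence ratio to pre-addition baseline per second over 15 to 24 s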). The note with it: thallium flux BTC fluorescence, at 10 µM, actives lie on both sides.
Assay [9] addresses Muscarinic acetylcholine receptor M4 (Homo sapiens) (UniProt P08173). Nature of the assay: compounds altering M4/GIRK thallium flux, either direction, primary screen, M4 allosteric agonist project, cell-based, HEK293 M4/GIRK, BTC-AM (AID 625;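 active = fluorescence slope after compound addition differing from the mean of all tested samples at 99.7% confidence, mostly higher but some lower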;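 note: thallium influx through GIRK channels coupled to M4 in HEK293 cells with BTC-AM dye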). The note with it: at 10 µM, actives lie on both sides.
Assay [10] is described as follows: inhibitors of larval lipid processing in zebrafish, primary screen, whole organism, PED6 fluorescence, gall bladder and intestine (AID 686;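 active = a full or partial loss of lipid-probe fluorescence in the fish gall bladder, intestine or both, judged by eye; inactive = no fluorescence loss, or compound toxic to the fish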;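 note: larvae 5 to 7 days old with five fish per well; signal comes from phospholipase A2 cleavage of quenched PED6 carried via bile; overnight exposure to compound and PED6 before scoring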). The note with it: Zebrafish larvae PED6 lipid processing, fluorescence scoring; screened at 20 µM (by protocol).
Assay [11] is described as follows: inhibitors of Chlamydomonas gravitaxis, primary screen, whole organism, Chlamydomonas reinhardtii, WT vs cilia-less mutant, absorbance, 96-well (AID 463189;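 active = inhibition at or above 50% relative to wild type and mutant plate controls; inactive = inhibition below 50%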;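 note: 0% = wild type cc124 cells in DMSO and 100% = ciliumless bld1 mutant cells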). The note with it: OD600 absorbance, 2 days, at 10 µM, stronger effect = higher value.
A short description of assay [12]: inhibitors of Sendai virus-induced IRF3 signaling, primary screen, TLR/RLR signaling modifier project, cell-based, Sendai virus stimulus, luciferase, 10K MLSCN set (AID 602276;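 active = inhibition at or above 50% at 10 µM; inactive = inhibition below 50%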;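 note: firefly luciferase from ISG56 promoter only with Renilla not read in this screen; 0% = Sendai virus plus DMSO and 100% = medium plus DMSO without virus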). The note with it: HEK293 RL24 IRF3 luciferase reporter, at 10 µM, stronger effect = higher value. (Reporter assays use an easily measured gene product as a stand-in for the process of interest.)
Assay [13] can be described thus: inhibitors of poly I:C-induced TLR3 signaling, primary screen, cell-based, poly I:C stimulus, luciferase, 10K MLSCN set (AID 602277;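 active = inhibition of the reporter signal at or above 50%; inactive = inhibition below 50%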). As to conditions: HEK293-TLR3 RL24 IRF3 luciferase reporter, at 10 µM, stronger effect = higher value.
[14] abbreviates: measured here: cell density z-score.
Where [15] appears, read: measured here: nuclear c-Myc green intensity z-score.
Where [16] appears, read: measured here: nuclear pErk red intensity z-score, stronger effect = higher value.

Voltage-gated potassium channel subunit beta-2 (Rattus norvegicus), sequence (P62483 whole entry, looked up): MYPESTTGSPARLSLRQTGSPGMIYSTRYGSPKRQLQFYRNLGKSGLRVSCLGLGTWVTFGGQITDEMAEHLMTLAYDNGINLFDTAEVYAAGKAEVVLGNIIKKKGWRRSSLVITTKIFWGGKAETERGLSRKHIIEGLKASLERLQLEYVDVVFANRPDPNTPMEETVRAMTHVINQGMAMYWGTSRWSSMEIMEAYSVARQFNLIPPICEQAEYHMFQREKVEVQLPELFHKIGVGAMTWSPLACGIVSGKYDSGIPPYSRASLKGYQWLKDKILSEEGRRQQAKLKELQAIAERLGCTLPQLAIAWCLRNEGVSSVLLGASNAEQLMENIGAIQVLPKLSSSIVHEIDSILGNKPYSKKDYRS
Muscarinic acetylcholine receptor M4 (Homo sapiens), sequence (P08173 whole entry, looked up): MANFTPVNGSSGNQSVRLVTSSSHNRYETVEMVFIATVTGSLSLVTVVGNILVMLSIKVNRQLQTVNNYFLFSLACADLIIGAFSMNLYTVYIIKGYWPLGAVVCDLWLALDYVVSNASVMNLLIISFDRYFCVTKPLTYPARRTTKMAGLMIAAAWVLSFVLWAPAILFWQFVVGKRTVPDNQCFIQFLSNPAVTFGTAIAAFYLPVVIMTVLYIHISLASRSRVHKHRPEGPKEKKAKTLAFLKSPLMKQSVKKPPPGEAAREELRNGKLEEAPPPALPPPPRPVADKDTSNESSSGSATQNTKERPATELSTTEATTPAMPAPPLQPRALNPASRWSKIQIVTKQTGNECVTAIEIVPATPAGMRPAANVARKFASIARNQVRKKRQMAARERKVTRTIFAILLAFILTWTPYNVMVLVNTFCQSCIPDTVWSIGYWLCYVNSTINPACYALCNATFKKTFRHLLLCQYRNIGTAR
Alpha-2C adrenergic receptor (Homo sapiens), sequence (P18825 whole entry, looked up): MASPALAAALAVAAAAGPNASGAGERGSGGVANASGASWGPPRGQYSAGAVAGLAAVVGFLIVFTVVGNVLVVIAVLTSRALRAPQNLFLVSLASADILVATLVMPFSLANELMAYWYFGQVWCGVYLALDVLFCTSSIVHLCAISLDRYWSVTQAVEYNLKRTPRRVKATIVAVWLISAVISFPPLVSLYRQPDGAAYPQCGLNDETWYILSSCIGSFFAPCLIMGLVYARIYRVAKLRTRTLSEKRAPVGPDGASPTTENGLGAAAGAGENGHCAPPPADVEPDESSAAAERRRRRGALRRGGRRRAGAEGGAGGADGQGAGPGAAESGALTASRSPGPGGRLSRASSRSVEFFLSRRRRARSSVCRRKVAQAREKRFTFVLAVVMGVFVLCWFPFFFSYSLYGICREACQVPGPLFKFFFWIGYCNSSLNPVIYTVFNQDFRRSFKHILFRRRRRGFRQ
Dual specificity protein phosphatase 6 (Homo sapiens), sequence (Q16828 whole entry, looked up): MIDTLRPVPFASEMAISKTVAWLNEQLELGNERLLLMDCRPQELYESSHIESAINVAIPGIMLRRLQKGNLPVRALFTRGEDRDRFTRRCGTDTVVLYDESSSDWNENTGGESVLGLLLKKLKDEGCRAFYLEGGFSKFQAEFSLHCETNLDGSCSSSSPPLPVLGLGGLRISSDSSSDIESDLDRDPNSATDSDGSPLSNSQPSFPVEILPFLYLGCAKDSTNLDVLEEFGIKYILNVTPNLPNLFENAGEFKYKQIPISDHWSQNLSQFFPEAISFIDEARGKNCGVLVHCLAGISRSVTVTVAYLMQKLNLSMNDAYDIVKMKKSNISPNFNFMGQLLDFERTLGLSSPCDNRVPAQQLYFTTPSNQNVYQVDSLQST

For `COc1cc2[nH]c3c(=O)n(CCN(C(C)C)C(C)C)cnc3c2cc1OC`, the cell count in assay [1] was 531. Besides, the inhibition was -5.6% (inactive) in assay [1]; -26.1% (inactive) in assay [3]; 3.97% (inactive) in assay [5]; 5.81% (inactive) in assay [11]; 10.1% (inactive) in assay [12]; 33.2% (inactive) in assay [13]. For the same compound, the inhibition of aggregation in assay [2] is -4% (inactive). The values for the nuclei count in assay [2] and in assay [3] were 102% and 150%, respectively. The z-score in [4] (setting [14]) was 0.411; in assay [4] (setting [15]), -1.49; in [4] (setting [16]), 0.261. In addition, the fluorescence slope in [6] was -0.317 (inactive); in assay [9], 0.00609 (inactive). For the same compound, in assay [7], the NADPH fluorescence slope is -1.9e-05 (inactive). In addition, the slope in assay [8] is 0.00406 (inactive). The call in assay [10] was inactive.

`N#CC1=C(N)OC2=C(C(=O)CCC2)C1CCc1ccccc1` (stereo not drawn): in assay [1], the cell count was determined as 620. Further, the inhibition in assay [1] is 2.3% (inactive); in assay [3], -94.4% (inactive); in assay [5], 2.92% (inactive); in assay [11] it was 33.2% (inactive); in [12], 7.7% (inactive); in assay [13] it was 15.7% (inactive). Moreover, the inhibition of aggregation in assay [2] is 21% (inactive). The nuclei count in [2] and in [3] was 110% in each case. Besides, the z-score in assay [4] (setting [14]) was 1.04; in assay [4] (setting [15]), -0.525; in assay [4] (setting [16]), -0.374. In addition, the fluorescence slope in [6] was -0.527 (inactive); in assay [9], 0.00745 (inactive). In addition, the NADPH fluorescence slope in [7] is -1.3e-05 (inactive). For the same compound, in assay [8], the slope was 0.00639 (inactive). For the same compound, the compound was called inactive in assay [10].

Take `CC(C)c1nc(NCC2CCCO2)c(C#N)c2c1COC(C)(C)C2` (stereo not drawn): the cell count in assay [1] stood at 354. Also, the inhibition in [1] is -4.5% (inactive); in [3], -236% (inactive); in [5] it was -8.59% (inactive); in assay [11], -3.7% (inactive); in [12], 20.5% (inactive); in assay [13] it was 25.1% (inactive). In addition, the inhibition of aggregation in assay [2] is 6.9% (inactive). The nuclei count in assay [2] worked out at 86.9%; in assay [3], 132%. Further, the z-score in assay [4] (setting [14]) is -0.206; in assay [4] (setting [15]), -0.66; in assay [4] (setting [16]), -0.111. The fluorescence slope in [6] is -0.461 (inactive); in assay [9], 0.00335 (inactive). Also, the NADPH fluorescence slope in assay [7] is -9.6e-05 (inactive). In addition, the slope in assay [8] is 0.00432 (inactive). For the same compound, the compound was called inactive in assay [10].

On to `CCOc1cc(C2Nc3ccccc3C(=O)N2c2ccccc2OC)ccc1O` (stereo not drawn), for which the cell count in assay [1] is 587. Further, the inhibition in [1] was -3.1% (inactive); in assay [3], -136% (inactive); in assay [5], 9.07% (inactive); in assay [11] it was 2.2% (inactive); in assay [12] it was -2.55% (inactive); in assay [13] it was -13.2% (inactive). Moreover, in assay [2], the inhibition of aggregation is -2.3% (inactive). For the same compound, the nuclei count in assay [2] is 100%; in assay [3] it was 124%. Further, the figures for the z-score in [4] (setting [14]), in assay [4] (setting [15]) and in assay [4] (setting [16]) were 0.614, -1.2 and -0.417, respectively. Further, the fluorescence slope in assay [6] was -0.348 (inactive); in assay [9] it was 0.0049 (inactive). Also, the NADPH fluorescence slope in [7] is -3.8e-05 (inactive). Further, in assay [8], the slope is 0.0046 (inactive). Also, the call in assay [10] was inactive.

As for `CCN(CC)CCOC(=O)C1(c2ccc(OC)c(OC)c2)CCCC1`, the cell count in assay [1] was found to be 540. For the same compound, the inhibition in assay [1] was -5.7% (inactive); in assay [3], -29.5% (inactive); in [5] it was -13.3% (inactive); in [11], 0.789% (inactive); in [12] it was 13.2% (inactive); in [13], 21% (inactive). In [2], the inhibition of aggregation is -1% (inactive). Also, the nuclei count in assay [2] and in assay [3] was 96.9% each time. In addition, the z-score is -0.552 in assay [4] (setting [14]), -0.514 in assay [4] (setting [15]) and -0.16 in assay [4] (setting [16]). Moreover, the fluorescence slope was -0.513 (inactive) in [6] and 0.00575 (inactive) in assay [9]. Moreover, the NADPH fluorescence slope in assay [7] was -1.5e-05 (inactive). The slope in [8] was 0.00483 (inactive). Further, in assay [10], the compound was classed as inactive.

For `Cc1ccc(-n2c(N)c(C(N)=O)sc2=S)cc1`, the cell count in assay [1] was found to be 560. Besides, the inhibition in [1] is -7.1% (inactive); in assay [3] it was -12.7% (inactive); in assay [5], -1.98% (inactive); in [11] it was 21.1% (inactive); in assay [12], 2.77% (inactive); in assay [13], 15.4% (inactive). Moreover, the inhibition of aggregation in assay [2] is -1.4% (inactive). Also, the nuclei count stood at 104% in [2] and 146% in assay [3]. Besides, the z-score in assay [4] (setting [14]) was -0.361; in assay [4] (setting [15]), -1.13; in [4] (setting [16]), 1.48. Besides, the fluorescence slope is -0.427 (inactive) in assay [6] and 0.00756 (inactive) in assay [9]. For the same compound, the NADPH fluorescence slope in assay [7] was -2.9e-05 (inactive). Moreover, the slope in [8] was 0.00443 (inactive). Moreover, the compound was classed as inactive in [10].

One may read the inhibition as the drop in the measured response relative to a control, in per cent.
